Wnt bcat act – Wnt/beta-catenin pathway activators, primary screen, cell-based, plate reader, single point | activation, % at 9.35 µM | Wnt/beta-catenin reporter cell assay, activator | 300,000 compounds, 1.2% hits; in the data active = activation above about 30%, passing the limit was not always enough; inconclusive = no clear call, values can overlap the other calls
esBAF inh – Bmi1 luciferase reporter increase in mESCs, primary screen, esBAF inhibitor project, mouse ES cells, Bmi1 luciferase knock-in, single point. 350,000 compounds, 2% hits. 24 h; 100% = twice the neutral-well signal. AID 602393, 2012. reporter increase, % at 12.5 µM; in the data active = activation above about 40%; inconclusive = no clear call, values can overlap the other calls;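 also: a rise in the Bmi1 reporter signal indicates esBAF inhibition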
MITF TRPM1 HTS – activators of MITF-driven TRPM1 promoter reporter, primary screen, cell-based, SK-MEL-5, luciferase, single point | SK-MEL-5 TRPM1-promoter luciferase, 24 h; % of positive control, neutral wells = 0 | activation, % at 12.5 µM | 300,000 compounds, 0.75% hits;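 active = mean activation of at least 80% with every replicate also reaching 80%; inconclusive = mean reaches 80% but some replicate falls short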
GAA850 FXN act – FXN promoter activators, primary screen, cell-based, luciferase luminescence, HEK293 lucGAA850; HEK293 lucGAA850 FXN promoter luciferase reporter, 24 h; percent of 10 µM SAHA response; activation, % at 6 µM; 360,000 compounds, 0.56% hits; AID 540364, 2011;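 active = activation above the average of all compounds screened plus 3 SD, cutoff fixed separately per campaign, cut at about 7.5% in these data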
Each line names hits and unclear results; the compound was inactive in the other large screens. A selection: hits, their analogues and other compounds. The true share with any hit is near 2.8%.

Cc1ccc2nc(-c3cccc(S(=O)(=O)N(C)C)c3)cn2c1	esBAF inh 82.9, MITF TRPM1 HTS inconclusive (no result: Wnt bcat act)
COc1ccc(-c2csc(-c3ccc(O)cc3)n2)cc1	none (no result: esBAF inh)
C[C@@H]1CN([C@H](C)CO)S(=O)(=O)c2ccc(C#Cc3ccccc3F)cc2O[C@H]1CN(C)C	none (no result: Wnt bcat act, MITF TRPM1 HTS, GAA850 FXN act)
Brc1ccccc1OCCCOc1cccc2cccnc12	esBAF inh 77.3 (no result: MITF TRPM1 HTS)
O=C1CC(c2cccs2)Sc2nc3ccccc3n21 (centres undefined)	none (no result: Wnt bcat act, esBAF inh)
Cc1ccc(F)cc1NC(=O)c1ccc(OCC2CCCO2)cc1 (centres undefined)	esBAF inh 47
CCOC(=O)/C(=C/c1ccc(OC(F)F)cc1)C1=Nn2c(nnc2-c2ccc(Cl)cc2)SC1	none
COc1ccc(C2CC(c3ccc(F)cc3)=NN2c2ccccc2)cc1OC (centres undefined)	none (no result: MITF TRPM1 HTS)
O=c1cc(-c2ccccc2Cl)oc2cccc(O)c12	none
O=C(COc1cccnc1[N+](=O)[O-])Nc1cc(Cl)ccc1Cl	esBAF inh 48.1
COc1ccc(NC(=O)c2oc3ccccc3c2C)c(OC)c1	none
O=C(COc1ccccc1)n1nc(-c2ccc(Cl)cc2)nc1NCc1ccco1	esBAF inh 66 (no result: Wnt bcat act, MITF TRPM1 HTS)
Cc1ccc(S(=O)(=O)N[C@H]2CC[C@H](CCn3cc(-c4cccnc4)nn3)O[C@H]2CO)cc1	none (no result: Wnt bcat act, MITF TRPM1 HTS, GAA850 FXN act)
C[C@@H]1CN([C@H](C)CO)S(=O)(=O)c2ccc(Br)cc2O[C@@H]1CN(C)Cc1ccccc1	none (no result: Wnt bcat act, MITF TRPM1 HTS, GAA850 FXN act)
O=C(O)Cc1sc(Nc2ccccc2)nc1-c1cccs1	Wnt bcat act 34.8 (no result: esBAF inh)
COc1cccc(NC(=O)N2C[C@H](O)COC[C@H]3O[C@@H](CC(=O)NCCCN4CCOCC4)CC[C@@H]32)c1	none (no result: Wnt bcat act, MITF TRPM1 HTS, GAA850 FXN act)
COc1ccc2c(c1)C(=O)c1ccccc1CO2	none (no result: Wnt bcat act, esBAF inh)
O=C(Nc1ccc(O)c2c(=O)cc(-c3ccccc3Cl)oc12)c1ccc(Cl)c(Cl)c1	esBAF inh 51
COc1ccc(-c2cn3nc(C)c(C)nc3n2)cc1OC	Wnt bcat act inconclusive, esBAF inh 46.7, MITF TRPM1 HTS inconclusive
Nc1ncccc1OCc1ccc(Br)cc1	MITF TRPM1 HTS 102 (no result: esBAF inh)
CC(=O)Nc1ccc(N=Nc2c(C)[nH]n(C(N)=S)c2=O)cc1	esBAF inh 49
CC(=O)c1ccc(OCc2cc(C(=O)N(C)C3CCOC3)no2)cc1 (centres undefined)	esBAF inh 61
C[C@@H]1CN([C@@H](C)CO)C(=O)Cc2cc(NS(=O)(=O)c3ccc(Cl)cc3)ccc2O[C@H]1CN(C)S(=O)(=O)c1cn(C)cn1	none (no result: Wnt bcat act, MITF TRPM1 HTS, GAA850 FXN act)
c1ccn(-c2ccc(-c3ccn[nH]3)cc2)c1	MITF TRPM1 HTS 93 (no result: esBAF inh)
Cc1ccc(S(=O)(=O)Nc2cccc3c2O[C@@H](CN(C)C(=O)Nc2ccc(F)cc2)[C@@H](C)CN([C@H](C)CO)C3=O)cc1	none (no result: Wnt bcat act, MITF TRPM1 HTS, GAA850 FXN act)
COc1ccccc1C(=O)Nc1nnc(SCC(=O)NC2CCCC2)s1	MITF TRPM1 HTS 91 (no result: Wnt bcat act)
Fc1ccccc1CSc1nnc(-c2cccnc2)o1	Wnt bcat act 40 (no result: esBAF inh)
COc1ccc(NC(=O)COc2ccccc2)c(OC)c1	esBAF inh 51
CC(C)c1nnc(NC(=O)c2cccc(NC(=O)C(F)(F)F)c2)s1	Wnt bcat act 35 (no result: esBAF inh)
O=[N+]([O-])c1ccccc1N/N=C/c1ccccc1	esBAF inh 44 (no result: MITF TRPM1 HTS)
COC(=O)c1ccc(CN2CCCC(CNC(=O)Cc3ccc(OC)cc3)C2)cc1 (centres undefined)	Wnt bcat act 35.8 (no result: MITF TRPM1 HTS)
C[C@@H]1CN([C@@H](C)CO)C(=O)Cc2cc(N(C)C)ccc2O[C@H]1CN(C)C(=O)Nc1ccccc1	none (no result: Wnt bcat act, MITF TRPM1 HTS, GAA850 FXN act)
O=C(Nc1ccc(CN2CCOCC2)cc1)c1ccc(Cl)cc1	esBAF inh 44
C[C@H](CO)N1C[C@H](C)[C@H](CN(C)Cc2ccc(-c3ccccc3)cc2)OCc2cn(nn2)CCCC1=O	none (no result: Wnt bcat act, MITF TRPM1 HTS, GAA850 FXN act)
Brc1ccc(/C=N/Nc2nncc(-c3ccccc3)n2)o1	none (no result: esBAF inh, MITF TRPM1 HTS, GAA850 FXN act)
CCc1nonc1NC(=O)c1oc2cc(C)c(Cl)cc2c1C	none
COc1cc(/C=N/NC(=O)c2ccoc2C)cc(OC)c1OC	none (no result: Wnt bcat act)
COc1ccc(/C(N)=N/OC(=O)c2ccc([N+](=O)[O-])c(C)c2)cc1OC	none
Cc1nc(N)sc1C(=O)N/N=C/c1ccccc1[N+](=O)[O-]	none (no result: esBAF inh, MITF TRPM1 HTS)
C[C@H](NC(=O)N(C)C[C@H]1OCc2ccccc2-c2c(n(C)c3ccccc23)C(=O)N([C@@H](C)CO)C[C@H]1C)c1ccccc1	none (no result: Wnt bcat act, MITF TRPM1 HTS, GAA850 FXN act)
